Results published in PubChem BioAssay (NCATS).
Inconclusive results are not listed. Calls of active or inactive are those of the source. The call rests on the fitted dose curve; in most records, active means well fitted inhibition curve with a large enough effect; inconclusive means small, poorly fitted or top-dose-only effect; inactive means flat fitted curve, though single readings scatter.

Columns and labels:
Test in all cases: qHTS profiling for inhibitors of Plasmodium falciparum proliferation (AID 504749); further: nearly all actives have a fitted effect of over 60% in size
Conditions in all cases: P. falciparum in erythrocytes, SYBR Green DNA, 72 h; series mostly up to 28.7 µM
3D7 = system: 3D7
Method in brief: (§1)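 Quantitative HTS: compounds pinned into medium, infected erythrocytes added (0.3% parasitemia, 2.5% hematocrit), 72 h culture at 37 C under 5% CO2. Saponin/Triton lysis with SYBR Green I, overnight RT, then fluorescence read.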

7G8 = system: 7G8
Method in brief: as §1

ATS95 = system: ATS95
Method in brief: as §1

CP185 = system: CP185
Method in brief: as §1

CP201 = system: CP201
Method in brief: as §1

CP237 = system: CP237
Method in brief: as §1

CP238 = system: CP238
Method in brief: as §1

CP262 = system: CP262
Method in brief: as §1

CP265 = system: CP265
Method in brief: as §1

CP268 = system: CP268
Method in brief: as §1

CP305 = system: CP305
Method in brief: as §1

CP335 = system: CP335
Method in brief: as §1

DIV30 = system: DIV30
Method in brief: as §1

Dd2 = system: Dd2
Method in brief: as §1

ECU = system: ECU
Method in brief: as §1

GB4 = system: GB4
Method in brief: as §1

HB3 = system: HB3
Method in brief: as §1

P94_40 = system: P94_40
Method in brief: as §1

PC26 = system: PC26
Method in brief: as §1

TAB109 = system: TAB109
Method in brief: as §1

Measured: Potency

Oc1ccc(/C=C\c2cc(O)cc(O)c2)cc1
inactive: all assays above
